The results in this text go back to PubChem BioAssay (Tox21).

For assay [1], the target named is Estrogen receptor (Homo sapiens) (UniProt P03372). Description: qHTS assay to identify small molecule antagonists of the estrogen receptor alpha (ER-alpha) signaling pathway using the BG1 cell line in the presence of 0.1 nM 17-beta-estradiol (AID 1259244). Also: nearly all actives have a fitted effect of over 50% in size. Also: potency is read from the fitted curve at half-maximal effect. Put shortly: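 VM7Luc4E2 cells (endogenous full-length ER-alpha, stable 4xERE-luciferase) were grown 5 days in phenol red-free medium with charcoal-stripped FBS, then exposed 22 h at 37C to compounds plus 0.1 nM (final) 17beta-estradiol; ONE-Glo luminescence read-out.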
Chain of Estrogen receptor (Homo sapiens) (P03372 whole entry, looked up): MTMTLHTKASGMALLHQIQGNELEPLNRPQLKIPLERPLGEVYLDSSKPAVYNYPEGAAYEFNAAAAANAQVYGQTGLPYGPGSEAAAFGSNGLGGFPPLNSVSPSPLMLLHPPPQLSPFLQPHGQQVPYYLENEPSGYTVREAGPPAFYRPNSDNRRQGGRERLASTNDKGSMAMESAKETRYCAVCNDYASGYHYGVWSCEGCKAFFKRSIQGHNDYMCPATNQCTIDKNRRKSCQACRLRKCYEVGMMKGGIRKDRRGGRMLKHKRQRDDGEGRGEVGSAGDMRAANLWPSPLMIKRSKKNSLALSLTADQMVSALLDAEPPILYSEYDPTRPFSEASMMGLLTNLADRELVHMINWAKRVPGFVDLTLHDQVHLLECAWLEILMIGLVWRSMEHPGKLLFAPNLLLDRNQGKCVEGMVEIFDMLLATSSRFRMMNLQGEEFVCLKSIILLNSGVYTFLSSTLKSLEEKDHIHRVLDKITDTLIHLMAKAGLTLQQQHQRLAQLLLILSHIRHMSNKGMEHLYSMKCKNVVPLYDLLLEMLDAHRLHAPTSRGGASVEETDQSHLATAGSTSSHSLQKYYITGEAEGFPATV
On the technique in general: In qHTS, concentration-response curves come from the screen itself.

A short description of assay [2]: qHTS assay to identify small molecule HDAC inhibitors (AID 1259364). Also: nearly all actives have a fitted effect of over 45% in size. Also: potency is read from the fitted curve at half-maximal effect. In short, it runs like this: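 Wild-type HCT-116 cells were plated overnight, exposed to compounds for 2 h at 37 °C, then given HDAC-Glo class I/II luminogenic reagent for 30 min at room temperature before luminescence was read.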
A short description of assay [3]: qHTS assay to identify small molecule HDAC inhibitors - cell viability counter screen (AID 1259365). Also: nearly all actives have a fitted effect of over 50% in size. Also: potency is read from the fitted curve at half-maximal effect. In short, it runs like this:
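HCT-116 wild-type, overnight attachment; 2hr drug exposure, 37C; CellTiter-Glo luminescent ATP readout after 30min RT.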

Assay [4] is described as follows: qHTS assay to identify small molecule agonists of the sonic hedgehog signaling (Shh) pathway - cell viability counter screen (AID 1259366). Also: nearly all actives have a fitted effect of over 50% in size. Also: potency is read from the fitted curve at half-maximal effect. Put shortly: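 Compounds in DMSO were pin-transferred onto 3T3 Gli1-Luc cells that had settled 4hr; plates then stood 24hr at 37C and 5% CO2. One hour before the end, CellTiter-Fluor was added and fluorescence recorded.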
Assay [5] can be described thus: qHTS assay to identify small molecule antagonists of the sonic hedgehog signaling (Shh) pathway - cell viability counter screen (AID 1259367). Also: nearly all actives have a fitted effect of over 55% in size. Also: potency is read from the fitted curve at half-maximal effect. Put shortly:
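Using CellTiter-Fluor, viability of Gli1-Luc reporter 3T3 cells is read by fluorescence in the wells used for the Shh luciferase assay. Treatment lasts 23 hr with conditioned medium, then reagent 1 hr at 37C.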

Assay [6] can be described thus: qHTS assay to identify small molecule agonists of the sonic hedgehog signaling (Shh) pathway (AID 1259368; calls by dose curve; also: series mostly up to about 92 µM; nearly all actives have a fitted effect of over 15% in size). Put shortly:
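NIH/3T3-derived 3T3Gli1-Luc cells carrying a stably integrated Gli1 response element–firefly luciferase reporter were plated, left 4 hr at 37 C, then given compounds in DMSO for 24 hr. Luminescence was read 30 min after adding luciferase reagent.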

Assay [7] in a line: qHTS assay to identify small molecule antagonists of the sonic hedgehog signaling (Shh) pathway (AID 1259369; calls by dose curve; also: nearly all actives have a fitted effect of over 45% in size; also: potency is read from the fitted curve at half-maximal effect). Put shortly: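 NIH/3T3-derived 3T3Gli1-Luc cells with stably integrated Gli1-Luc reporter were preincubated 4hr at 37 C, then given compounds in DMSO plus Shh conditioned medium and incubated 24hr. Firefly luciferase luminescence read after 30min reagent at room temperature.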

Assay [8] addresses Estrogen receptor beta (Homo sapiens) (UniProt Q92731). The experiment in a line: qHTS assay to identify small molecule agonists of the estrogen receptor beta (ER-beta) signaling pathway (AID 1259377; active = well fitted activation curve with a large enough effect in the signal ratio in the repeat runs, not every such curve was filed as active; the % refers to the signal ratio). Put shortly:
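qHTS in ER-beta-UAS-bla HEK293T cells: 6 hr settling, then 16 hr compound at 37C, then LiveBLAzer substrate 2 h at RT before fluorescence reading.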

Results filed as inconclusive are left out. Calls of active or inactive are those of the source. Unless noted, calls follow the shape of the dose curve; as a rule, active = well fitted curve in the direction sought with a large enough effect in the repeat runs; inconclusive = weak or mixed curves; inactive = no such curve, though single readings can be large; an effect the other way counts as inactive or inconclusive.

Chain of Estrogen receptor beta (Homo sapiens) (Q92731 whole entry, looked up): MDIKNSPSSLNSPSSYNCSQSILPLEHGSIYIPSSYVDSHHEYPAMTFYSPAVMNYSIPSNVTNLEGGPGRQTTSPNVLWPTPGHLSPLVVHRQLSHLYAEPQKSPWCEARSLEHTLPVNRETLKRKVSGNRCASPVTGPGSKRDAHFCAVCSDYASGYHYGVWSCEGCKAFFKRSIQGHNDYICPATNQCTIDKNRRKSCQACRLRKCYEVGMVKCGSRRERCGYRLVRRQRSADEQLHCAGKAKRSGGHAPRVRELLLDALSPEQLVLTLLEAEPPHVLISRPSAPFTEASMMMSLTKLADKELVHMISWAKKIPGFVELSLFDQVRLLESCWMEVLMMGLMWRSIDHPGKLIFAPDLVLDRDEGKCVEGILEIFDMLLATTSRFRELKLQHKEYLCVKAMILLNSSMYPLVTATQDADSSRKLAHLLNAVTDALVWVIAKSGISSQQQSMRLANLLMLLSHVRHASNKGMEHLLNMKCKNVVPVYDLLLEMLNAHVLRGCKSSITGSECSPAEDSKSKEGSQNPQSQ

For the molecule `COc1ccc(OC)c(C=O)c1`, the Potency result in assay [1], in assay [2], in assay [3], in assay [4], in assay [5] and in assay [6] was “inactive” throughout. Further, the Potency entry in assay [7] and in assay [8] was “inactive” in each case.

`BrCBr`: the Potency result in assay [1], in assay [2], in assay [3], in assay [4], in assay [5] and in assay [6] was “inactive” in each case. For the same molecule, the Potency result in assay [7] and in assay [8] was “inactive” throughout.

Regarding `Clc1ccc(-c2ccc(Cl)c(Cl)c2Cl)c(Cl)c1Cl`, the Potency result in assay [1], in assay [2], in assay [3], in assay [4], in assay [5] and in assay [6] was “inactive” each time. In addition, in assay [7], the Potency result was “inactive”.

`CCN(CC)C(=S)[S-].CCN(CC)C(=S)[S-].[Zn+2]`: the Potency was 1.08 µM (active) in assay [1]; 34.1 µM (active) in assay [2]; 1.21 µM (active) in assay [4]; 1.08 µM (active) in assay [5]; 0.481 µM (active) in assay [7]. Besides, the Potency result in assay [3] and in assay [6] was “inactive” in each case.

As for `CCCCCCCCCCCCCC[P+](CCCCCC)(CCCCCC)CCCCCC` (tested in a mixture with another compound), the Potency in assay [1] is 3.86 µM (active); in assay [3], 68.6 µM (active); in assay [4] it was 13.7 µM (active); in assay [5], 48.6 µM (active); in assay [7] it was 0.969 µM (active). For the same molecule, the Potency entry in assay [2] and in assay [6] was “inactive” each time.

Turning to `ClCc1ccccc1CCl`, the Potency result in assay [1], in assay [2], in assay [3], in assay [4], in assay [5] and in assay [6] was “inactive” each time. The Potency result in assay [7] and in assay [8] was “inactive” in each case.

For `O=CC(Br)(Br)Br`, the Potency entry in assay [1], in assay [2], in assay [3], in assay [6] and in assay [8] was “inactive” throughout. For the same molecule, the results for the Potency in assay [4], in assay [5] and in assay [7] were 24.3 µM (active), 60.9 µM (active) and 24.3 µM (active), respectively.

With `CCCCCCCCCBr`, the Potency entry in assay [1], in assay [2], in assay [3], in assay [5], in assay [6] and in assay [7] was “inactive” each time.

As for `CC(=[OH+])/C=C(/C)[O-].CC(=[OH+])/C=C(\C)[O-].CC(=[OH+])/C=C(\C)[O-].[Fe]`, the Potency result in assay [1], in assay [2], in assay [4], in assay [5], in assay [6] and in assay [7] was “inactive” each time.

For the molecule `CC1(c2ccc(Oc3ccccc3)cc2)OC(=O)N(Nc2ccccc2)C1=O` (stereo not drawn), the Potency in assay [1] is 8.69 µM (active); in assay [7], 6.15 µM (active). For the same molecule, the Potency result in assay [2], in assay [3], in assay [6] and in assay [8] was “inactive” each time.

On to `O=c1[nH]c2ccccc2n1C1CCN(CCCC(c2ccc(F)cc2)c2ccc(F)cc2)CC1`, for which the Potency in assay [1] is 48.6 µM (active); in assay [4], 27.3 µM (active). In addition, the Potency entry in assay [2], in assay [3], in assay [5], in assay [6] and in assay [8] was “inactive” in each case.

As for `CCc1nn(C)c(C(=O)NCc2ccc(C(C)(C)C)cc2)c1Cl`, the Potency in assay [1] is 0.0863 µM (active); in assay [7] it was 0.0386 µM (active). Moreover, the Potency entry in assay [2], in assay [3], in assay [6] and in assay [8] was “inactive” throughout.

With `CC(C)(COCC1CO1)COCC1CO1` (stereo not drawn), the Potency result in assay [1], in assay [2], in assay [3], in assay [4], in assay [5] and in assay [6] was “inactive” each time. Also, in assay [8], the Potency entry is “inactive”.

For `O=[N+]([O-])c1cc(C(F)(F)F)c(Cl)c([N+](=O)[O-])c1Cl`, the Potency in assay [1] is 61.1 µM (active); in assay [4], 13.7 µM (active); in assay [5] it was 21.7 µM (active); in assay [7], 4.86 µM (active). The Potency result in assay [2] is “inactive”.

On to `ClC1=C(Cl)C2(Cl)C3C(Cl)C=CC3C1(Cl)C2(Cl)Cl` (stereo not drawn), for which the Potency result in assay [1], in assay [2], in assay [4], in assay [5], in assay [6] and in assay [8] was “inactive” throughout.

Regarding `Nc1ccc(Cl)cc1C(=O)c1ccccc1`, the Potency result in assay [1], in assay [2], in assay [3], in assay [4], in assay [6] and in assay [8] was “inactive” throughout.

On to `COc1cc(C=O)cc2c1[C@H](COC(N)=O)[C@]1(OC(C)=O)ON2C[C@H]2[C@@H]1N2C(C)=O`, for which the figures for the Potency in assay [1] and in assay [4] were 0.154 µM (active) and 6.11 µM (active), respectively. The Potency result in assay [2] and in assay [6] was “inactive” throughout.

Regarding `CC(C)(C)c1cc([N+](=O)[O-])cc(C(C)(C)C)c1O`, the Potency in assay [1] was 6.11 µM (active); in assay [7], 3.06 µM (active). In addition, the Potency entry in assay [2], in assay [3], in assay [4], in assay [6] and in assay [8] was “inactive” in each case.

As to `CC(=O)Nc1ccc2c(c1)Cc1ccccc1-2`, the Potency result in assay [1], in assay [3], in assay [4], in assay [5], in assay [6] and in assay [7] was “inactive” in each case.

On to `CC(C)(C)C(O)/C(=C\c1ccc(Cl)cc1Cl)n1cncn1` (stereo not drawn), for which the Potency is 74 µM (active) in assay [1], 65.9 µM (active) in assay [5] and 7.4 µM (active) in assay [7]. Besides, the Potency result in assay [2], in assay [3], in assay [6] and in assay [8] was “inactive” each time.

Take `CCOP(=S)(OCC)SCCS(=O)(=O)CC`: the Potency result in assay [1], in assay [2], in assay [3], in assay [6] and in assay [8] was “inactive” throughout.

Turning to `CCCCN(CCCC)C(=S)[S-].CCCCN(CCCC)C(=S)[S-].[Zn+2]`, the Potency is 13.7 µM (active) in assay [1], 5.44 µM (active) in assay [4], 6.85 µM (active) in assay [5] and 4.85 µM (active) in assay [7]. Also, the Potency entry in assay [2] and in assay [6] was “inactive” throughout.

Consider `Cc1cc(SCc2sc(-c3ccc(C(F)(F)F)c(F)c3)nc2C)ccc1OCC(=O)O`, for which the Potency entry in assay [1], in assay [3] and in assay [6] was “inactive” in each case. In addition, the figures for the Potency in assay [4] and in assay [5] were 43.3 µM (active) and 30.6 µM (active), respectively.

Consider `Clc1ccc(C(c2ccccc2Cl)C(Cl)(Cl)Cl)cc1` (stereo not drawn), for which the Potency result in assay [1], in assay [2], in assay [3], in assay [5], in assay [6] and in assay [7] was “inactive” throughout. Also, the Potency entry in assay [8] is “inactive”.

In the case of `BrC(Br)C(Br)(Br)Br`, the Potency result in assay [1], in assay [2], in assay [3], in assay [5] and in assay [6] was “inactive” throughout. In addition, the Potency in assay [7] is 61.5 µM (active).

Take `O=C(Nc1ccc2[nH]ccc2c1)c1cc2cc(F)ccc2n1Cc1cccc(F)c1`: the Potency result in assay [1], in assay [2], in assay [6] and in assay [8] was “inactive” throughout. Further, the Potency in assay [4] was 43.3 µM (active); in assay [5], 68.6 µM (active); in assay [7] it was 24.3 µM (active).
